The supplement of paper PMC11417369
In all, about 25,000 sequences were measured (“ln(normalized median fluorescence intensity)”: median about 6.7, highest 2% from about 10 on). The sample as a whole holds a higher share of the highest values than the screen did.

Each sequence was assayed on PfHDP1 homeodomain (GST-tagged) (assay: gcPBM binding intensity (ln(normalized median fluorescence intensity)); higher = stronger DNA binding).
Outline: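 Alexa488 anti-GST antibody, scanned at 488 nm, detected GST-tagged P. falciparum DNA-binding domains that had been expressed in E. coli and incubated for 1 h on an Agilent 4 × 180k array. The array carried primer-extended double-stranded 36-bp intergenic genomic probes and negative controls. Binding intensity is the highest Masliner-normalised natural-log median intensity across replicate spots of either orientation of each probe.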

Sequence	gcPBM binding intensity (ln)
ATCCCCATAAAAAATACACACAAATATTTATACATA [CACACA_site1001]	6.79
CATATATATATATATACACACATATATATTTTCTTT [CACACA_site1457]	7.04
TTTCACATATATATGGTGCATATTTTATGTGTAAAT [GTGCAC_site9937]	9.91
TAATATTACATTTATTGTACTTTGTTTTTATTTTAT [XGTACX_site1605]	6.27
TTTTTTAAAGTTTAAAGTACATATAAAAATATATAA [XGTACX_site5267]	5.94
GAAAGAAATAAAGGTGGTACATAAATAAAAACTAAG [XGTACX_site4826]	6.97
AAGAAAATATAAAATGCACACTATAAATTGTATATA [CACACA_site7928]	9.72
ATTTTATTTTTTAATAGTACTCATTTTTTATGTGAA [XGTACX_site5494]	6.48
AGTATATACACGTGCGTGCACAGATATTCTTTTTTT [GTGCAC_site9398]	9.58
TATATCTCATAGTATACACACACACCCACCCACATA [CACACA_site8513]	7.7
TTATAAAAATAATATCGTACAAATGACATAGATGAA [XGTACX_site2570]	6.6
CTTTGTAGTATATTAACACACAACTGTTTATAATAT [CACACA_site6038]	6.53
TATATAATATAATGTAGTACATGTTTTATTTTTTAC [XGTACX_site7735]	6.4
CACCCGCACGTATTTGCACACATTGCCACGTAATTA [CACACA_site5786]	10.7
ATATAGAATATATTAACATGCAATAAGTAAAGGGGG [TGCATGCA_site1022]	7.05
GTGCTAAAAGTATATGCACACACATATATATGCACA [CACACA_site8472]	10.6
TTATATTTAGTATATGCACACTTTATGTTTGTTATT [CACACA_site5163]	9.53
TGTTAATAAAGGTGTACACAAAATAAAAAAAATTAT [CACACA_site4288]	7.2
ATATTCTTCTAAAGGCGTACATCTACATTTATGAAA [XGTACX_site2145]	6.28
TGCCCTAACCATACTACACACACTGCTCAAAATAGT [CACACA_site2219]	7.09
AATTGTTAATGGTACGAACACACATATAAAGATGCA [CACACA_site2043]	6.76
TTAACATCAAAATATGCACACAAACAATTAGCGGTA [CACACA_site8801]	9.76
TAAATATATATATATTGTACAAAACAAATGTGAATT [XGTACX_site696]	7.1

Sequence	gcPBM binding intensity (ln)
AAAATATTTATATTTACACACACATAATACATATAT [CACACA_site32]	6.84
AATATTTTAATGCACACACACAAAAAAAAAAAAAAA [CACACA_site7374]	10.7
AATAAAAAAAAATGCACACATATATATATATATATA [CACACA_site2421]	9.87
TATATATATTTATGCACACAAAATATATTATATAAT [CACACA_site5955]	10.4
AAGGTGGGAAAAAATAGTACACAACAAAAATGTATG [XGTACX_site8741]	6.64
ATATATAATTTTTACACACGCAATAAATATATATAT [CACACA_site4283]	7.7
TATAACAAGTTATAAAGTACAAATGTTGAATTTTAT [XGTACX_site4673]	6.07
AATAAATATATATACACACCCATATATATATATATA [CACACA_site2595]	9.48
TATAATAATAATTATACATGCATGAATATTTATATG [TGCATGCA_site811]	6.46
GTACTCTTCTCCAGACTGCACTATACGACTCGTACA [GTGCAC_site9770]	7.35
CTTTATATATATTGCGTGCACATTTTTTTTTTTTTT	9.4
AATGAGAAGGACTGCACACTAAAATGGAAGGAGAAA [CACACA_site1575]	6.97
CCCATGCATTTTTGCACACACATATATATATAAATA [CACACA_site1430]	10.8
CAAAAAAAGAAAGCTACACACATTTATGTGCTATAT [CACACA_site2777]	6.72
ATTAAATTTCCTTGAGTGCACATTTTGTTAAAATAT	9.29
AAAAAAATAAATAAATGTACACATATATATATATAT [XGTACX_site4350]	9.25
TAAAATAAAAAGTTTACACACATATATAATTTTAAT [CACACA_site662]	6.24
GTGGACGAAATAGTTGTAAATTTATGTGCAAACCTC [XGTACX_negctrl_site564]	11.2
TATAATTTAAAATACACACACATATATATAATATAT [CACACA_site2000]	6.76
TTATATTATATATATGTGCACATTTTTAAACTTGGA	10.7
ATTATATATATTTATGCACACAAAATATATTATATA [CACACA_site9244]	10.1
TTTATGACTTGAAAAAGTACACATATATTTATGCAA [XGTACX_site5451]	6.31
ATAAAATATATATGCACACACATATATATTTCATAC [CACACA_site3547]	10.2

Sequence	gcPBM binding intensity (ln)
ATATATATATATTGCACACATATAAATATATATATT [CACACA_site807]	10.6
ATTTATTTATACAAAGTGCAATATTTTGTTAAAGTC [GTGCAC_site9618]	8.15
TTTCTATATGGATTTGCACACATAAAAATGCTTATA [CACACA_site8751]	10.2
AGAACTTTTAATGGATGTACAGTTATTTTATTATTT [XGTACX_site6226]	6.12
ATTATTTATTATTTCTGTACGTATAAAAATAACATT [XGTACX_site1671]	6.67
TATTCATGCATATACACACACATATATTTATATTTT [CACACA_site7786]	7.08
GTATATAATATTAGTGCACACACAAAAATGTACTAA [CACACA_site8112]	10.3
ACTGAAAAAAGAAATACACACATTCTGGATCATATA [CACACA_site3860]	6.47
TATATATATATATATGCATGTACATATATTTGTTAT [TGCATGCA_site379]	9.2
TTAAACTTGTTTTGGATGCACTATATAATTCATTTT [GTGCAC_site9549]	7.2
AAAAAAAAAAAACACACACACACATACACATACATA [CACACA_site2858]	6.83
TATATATATATATTCACACATAAATATATGCACCCA [CACACA_site4263]	11
ATACTAAATGAACACACACACATATAGATTTATAAC [CACACA_site6200]	6.87
TTTGTTTTTTTGAGAGTGCAATATATATAAAAAGGG [GTGCAC_site9691]	9.35
GACAATTATATGTAGGTGCATATACAAATTTTTTAA	9.14
GATGTTCATCACTACACACACAAAGAAATATAAATA [CACACA_site7294]	6.57
TTGTTGTGTATTATCGTGCACATAATATAAAAGATT	10.5
TGGGTGTAGAACAATTGTACTTTGTAAAAATATAAG [XGTACX_site8464]	6.59
TATTTATTTAATTACACACGAACATATAACCATTTC [CACACA_site211]	6.81
TTATGAAAATATTTTTTTCGTTTGATGTATATGTTT [CACACA_negctrl_site1556]	6.22
TTTGTTAATTATAAATGTACATATTATATATATATA [XGTACX_site8870]	8.42
AAAAAAATGAAACACACACACACATATATATATATA [CACACA_site1043]	9.32
AATATATCATTATATAAACACACAATATGTTTTTTA [CACACA_site9260]	6.22

Sequence	gcPBM binding intensity (ln)
TTTGAATATTCATATGCACACAAATTAATATACATA [CACACA_site8040]	9.99
TAAGTAATAGTTTGTGCACACTCAAGTATATCATAT [CACACA_site4035]	11.1
TTAAAGCTGACATATACACACATACATAAATTCATA [CACACA_site5377]	6.75
CATACATACCTATATACACACATATAAAATAATATA [CACACA_site7290]	6.97
ATATATATATATGTACACATATATGTGTTTGTTTTT [GTGCAC_negctrl_site5]	8.99
AAATATATCATACAAAGTACTTGGAATTAATATATA [XGTACX_site8907]	6.3
TTTAATTATTAAATGGTGCACTTGAAATATAAAAAT	10.1
TCGTATATGGATTTTGCACACAATTATAATTTAAAT [CACACA_site868]	10.8
AATATATATATGTGTACACATCCAAAATAGGCATAC [CACACA_site5705]	7.59
AATAGCTAGCTGTGCACACAAACATATTTTCCAAAT [CACACA_site880]	10.3
TTATTTAAATATTGATGTACTCTCCTTATTATAATA [XGTACX_site1240]	6.76
TTTTTTTAACGGTGTGCACACAATATACAGAAAAAA [CACACA_site1415]	11.1
AAAAAAATAGTCTTCTTGCACTTTTTAATTTATTTT	6.7
AATGATACTTAGGGGCATGTCTCTGGGGGCATAACC [CACACA_negctrl_site591]	6.63
TTTGTGTTGTATTTTTGTACATAAAATAAACTTAAA [XGTACX_site4637]	6.65
AAATTACTAATGTGCACACATACTAACGTTTAAATA [CACACA_site3572]	11.3
TATTTTGAAAAAGTTGCACACAAAATTTAAAAAAAA [CACACA_site8470]	9.29
TAACTTAATTTTAATGCACACAATTTATATATATAT [CACACA_site6022]	10.5
GTGTATTTTGTGCGCACACACATGCAAAAAGAAATA [CACACA_site6660]	9.54
TATTTTATCATTTGCACACGCACACCGACATAAAAA [CACACA_site4348]	10.6
ACATTCTGATGGTGATTATTAATTATTACAAAAATT [CACACA_negctrl_site283]	6.01
AAAAAAAAAAAAAGCACACACACATATGTGTATATA [CACACA_site8225]	6.86
